# Results reported in PubChem BioAssay AID1851 (National Center for Advancing Translational Sciences (NCATS), 2009).
# Several values for one entry are separate records, joined by “and”; a condition that tells them apart may be missing. Equal entries are not always repeated. The campaign covered roughly 16,000 compounds. About 2,600 (16%) were called active. Another 20% or so got no clear call; they are omitted. These entries were drawn from the full list. Values without a mark were called inactive. Calls come from the whole dose curve; as a rule, active = well fitted curve in the direction sought with a large enough effect; inconclusive = small, poorly fitted or top-dose-only effect, or effect the other way; inactive = no such curve, though single readings can be large or run the other way.
# Target: Cytochrome P450 2D6 (Homo sapiens) (UniProt P10635)
# Test: Cytochrome panel assay with activity outcomes
# Details: recombinant CYP, pro-luciferin dealkylation, luminescence, p450-cyp2d6; series mostly up to 57.1 µM
# % is set by controls: 0 for no effect and ±100 for the full control effect.
# Chain of Cytochrome P450 2D6 (Homo sapiens) (P10635 whole entry, looked up): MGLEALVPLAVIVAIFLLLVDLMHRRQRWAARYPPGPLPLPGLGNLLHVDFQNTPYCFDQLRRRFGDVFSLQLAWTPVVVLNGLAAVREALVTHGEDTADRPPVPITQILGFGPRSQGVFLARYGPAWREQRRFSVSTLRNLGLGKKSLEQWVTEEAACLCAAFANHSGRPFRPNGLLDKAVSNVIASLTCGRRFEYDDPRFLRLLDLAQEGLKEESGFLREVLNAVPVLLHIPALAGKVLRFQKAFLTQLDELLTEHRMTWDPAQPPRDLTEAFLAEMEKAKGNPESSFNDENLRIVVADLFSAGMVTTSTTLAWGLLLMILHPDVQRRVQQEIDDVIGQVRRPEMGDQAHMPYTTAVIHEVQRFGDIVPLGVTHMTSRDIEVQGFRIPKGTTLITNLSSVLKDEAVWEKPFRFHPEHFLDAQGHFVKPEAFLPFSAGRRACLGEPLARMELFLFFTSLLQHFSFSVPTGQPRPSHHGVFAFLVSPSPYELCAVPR
SMILES,AC50,"activity, negative = inhibition"
Cc1ccc(C)c(-n2c(Cc3cc(=O)[nH]c(=O)[nH]3)nnc2SCC(=O)NCC2CCCO2)c1 (stereo unspecified),inactive,
CC(C)NC[C@@H](O)COc1ccc(CCOCC2CC2)cc1,inactive,
C[C@H](O)[C@H](O)[C@@H]1CNc2nc(N)[nH]c(=O)c2N1,inactive,
CCCCc1ccc(-c2nc(NC(=O)C3C4CCC(O4)C3C(=O)O)sc2C)cc1 (stereo unspecified),inactive,
COc1cccc(Nc2ncc3nc(-c4cccs4)c(=O)n(-c4ccccc4)c3n2)c1,inactive,
Cc1cc(NC(=O)c2ccccc2Cl)c(C(C)C)cc1O,inactive,
Cc1ccc(CS(=O)(=O)CCC(=O)NCc2cccs2)cc1,11.2 µM (active),
COc1ccc(-c2nc3cnc(N4CCOCC4)nc3n(CCc3ccccc3)c2=O)cc1,inactive,
CC(C)CO/N=C1/C[C@@H](O)[C@@H](O)[C@@H]2[C@@H]3C(=O)N(Cc4ccc5c(c4)OCO5)C(=O)[C@H]3CC[C@@H]12,,-15.9% [at 11.4 µM]
CC(C)NC(=O)N1CCC2(CC1)CCN(C(=O)c1cc(C(F)(F)F)cc(C(F)(F)F)c1)CC2,inactive,
COc1ncnc(NS(=O)(=O)c2ccc(N)cc2)c1OC,,-2.5% [at 25.6 µM]
C=CCSC[C@@H]1Nc2cc(Cl)c(S(N)(=O)=O)cc2S(=O)(=O)N1,,-3.49% [at 25.6 µM]
Cc1cc(OC(=O)c2ccccc2Cl)cc(=O)n1C,inactive,
CCCCN(C(=O)Nc1ccc(OCC)cc1)C1CCN(C(C)=O)CC1,inactive,
Cc1c(OCC(F)(F)F)ccnc1CSc1nc2ccccc2[nH]1,0.398 µM (active),
Cc1ccc(C)c(NC(=O)c2ncn[nH]2)c1,inactive,
O=S(=O)(O)[C@@H](CO)c1ccccc1 (tested in a mixture with another compound),,14% [at 11.4 µM]
COc1cccc(N=Cc2c[nH][nH]c2=O)c1,inactive,
Cc1cc(C)c(S(=O)(=O)Nc2ccccc2C(F)(F)F)c(C)c1,6.31 µM (active),
Cc1cc(C(C)(C)C)c(O)c(C)c1CC1=NCCN1,12.6 µM (active) and 3.98 µM (active) and 39.8 nM (active),
COc1cc(C2C(C(=O)OCCC#N)=C(C)NC3=C2S(=O)(=O)c2ccccc23)cc(OC)c1OC (stereo unspecified),inactive,
O=C(c1cccc(F)c1)N1CCC2(CC1)CCN(c1ccncc1)CC2,20 µM (active),
Clc1ccccc1C(Nc1cnccn1)Nc1cnccn1,,10.1% [at 11.4 µM]
CCCCN1C2=NCCCN2c2ccccc21,5.01 µM (active),

SMILES,AC50,"activity, negative = inhibition"
Nc1nc2c(c(=O)[nH]1)CN(c1ccc(S(N)(=O)=O)cc1)CN2,,-2.27% [at 11.4 µM]
CC(C)=NO[C@@H](C)c1cn([C@H](CO)Cc2ccccc2)nn1,,6.42% [at 11.4 µM] and -9.14% [at 11.4 µM]
Cc1ccc(NC(=S)NC(=O)c2c(-c3ccccc3Cl)noc2C)cc1,inactive,
N[C@@H](CO)C(=O)NNCc1ccc(O)c(O)c1O,inactive,
COc1ccc2[nH]cc(CCNc3ncnc4ccc(-c5ccccc5C#N)cc34)c2c1,7.94 µM (active),
Cc1nc(Cl)c(C#N)cc1-c1ccccc1,inactive,
CCCS(=O)(=O)N1CCCC(C(=O)N2CCOCC2)C1 (stereo unspecified),inactive,
COc1ccc(C(CNC(=O)c2cc(=O)[nH]c3ccccc23)N2CCCC2)cc1 (stereo unspecified),14.1 µM (active),
C/C(=N\NC(=O)CSCc1ccc(Cl)cc1)c1ccc2c(c1)OCCO2,0.562 µM (active),
C[N+](C)(C)c1ncnc2c1ncn2[C@@H]1CCCCO1,,-6.66% [at 11.4 µM]
O=C(c1ccncc1)N1CCC2(CC1)CCN(c1ccccc1)CC2,inactive,
Cn1c(-c2ccc(F)cc2)cnc1NCc1ccc(F)cc1,0.0355 µM (active),
CCN(CC)CCC[C@H](C)Nc1c2ccc(Cl)cc2nc2ccc(OC)cc12,200 nM (active) and 126 nM (active),
COc1cccc(-c2noc(Cn3nc(C)c([N+](=O)[O-])c3C)n2)c1,inactive,
COc1ccc(CNc2ncnc3ccc(-c4ccoc4)cc23)c(OC)c1,10 µM (active),
CC(C)[C@H]1C(=O)C(C(N)=O)=C(O)[C@]2(O)C(=O)C3=C(O)c4c(O)ccc(N(C)C)c4C[C@H]3C[C@@H]12,inactive,
O=C(O)/C=C\C=C/c1ccc2c(c1)OCO2,,-10.2% [at 11.4 µM]
C[C@@H](C(=O)Nc1ccc2ccccc2c1)[C@@H]1C[C@@]1(C)[C@@H](NC(=O)c1cnccn1)c1ccccc1,inactive,
C[C@@H](c1ccccc1)N1C(=O)[C@@H]2[C@H]3C(=CC[C@H]2C1=O)C(=O)[C@H]1O[C@H]1[C@H]3O,,5.61% [at 11.4 µM]
O=C(O)c1ccccc1-c1ccccc1C(=O)Nc1ccc2c(c1)Cc1ccccc1-2,,8.94% [at 11.4 µM]
COc1ccc(-n2c(CNC(=O)c3ccc(S(=O)(=O)N4CCCC4)cc3)n[nH]c2=S)cc1,inactive,
c1ccc(-c2n[nH]c(-c3ccccc3)c2-c2nc3ccccc3[nH]2)cc1,inactive,
CCC(C)C(NS(=O)(=O)c1ccc(C)cc1)C(=O)Oc1ccc2c3c(c(=O)oc2c1)CCC3 (stereo unspecified),inactive,
Cc1ccccc1N1C(=O)c2cc(S(N)(=O)=O)c(Cl)cc2N[C@H]1C,,5.14% [at 25.6 µM]

SMILES,AC50,"activity, negative = inhibition"
CCNS(=O)(=O)c1ccc(NC(=O)c2cc(C(F)(F)F)nn2C)cc1,inactive,
C[C@H]1O[C@@H](CC(=O)O)Cc2c1c(O)c1c(O)cc(-c3cc(=O)c4c(=O)c5c(c(=O)c=4c3=O)C[C@H](CC(=O)O)O[C@@H]5C)c(O)c1c2O,,-3.88% [at 11.4 µM]
Nc1nc2n[nH]nc2c(=O)[nH]1,,-3.06% [at 25.6 µM]
COC(=O)[C@@H]1C[C@H]1[C@@H](NC(=O)c1cc(C)on1)c1ccccc1,inactive,
Nc1ccc(N=Nc2ccc(-c3ccc(O)cc3)cc2)c2ccc(S(=O)(=O)O)cc12,,3.2% [at 11.4 µM]
N[C@H](C(=O)O)[C@@H](O)c1cnc[nH]1,,10.8% [at 11.4 µM]
CC(C)CN1CCC2(CC1)CCN(C(=O)c1cc(C(F)(F)F)cc(C(F)(F)F)c1)CC2,inactive,
O=C(COc1ccc(-c2ccccc2)cc1)N/N=C/c1ccccc1Br,inactive,
COc1cccc([C@@H]2Oc3ccc(OC)cc3/C(=N/O[C@@H](C)c3cn([C@H]4COC[C@H]4O)nn3)[C@@H]2O)c1,,-18.2% [at 11.4 µM]
CC(C)(C)Nc1nc(N2CCCC2)nc(N2CCCC2)n1,3.55 µM (active),
Cc1cc2nc(C3CCCN(C(=S)Nc4ccccc4)C3)[nH]c2cc1C (stereo unspecified),inactive,
C1CCN(CC[C@@H]2CCCCN2)CC1,,-9.75% [at 11.4 µM]
COc1ccc(CCNC(=O)Cn2cnc3c2c(=O)n(C)c(=O)n3C)cc1OC,inactive,
O=C(c1cccc(F)c1)N1CCC2(CCN(Cc3nccs3)CC2)CC1,inactive,
O=C1CCCN1CC(O)CS(=O)(=O)c1ccccc1 (stereo unspecified),inactive,
O=Nc1ccc(NOC(=O)c2ccc(Br)cc2)cc1,inactive,
Clc1ccc(-c2nnc(-c3ccccc3)c(N3CCSCC3)n2)cc1,inactive,
Cc1ccc(S(N)(=O)=O)cc1NC(=O)/C=C/c1cccs1,14.1 µM (active),
COCCCNC(=O)C1C2C=CC3(CN(Cc4ccc(C)cc4)C(=O)C13)O2 (stereo unspecified),inactive,
Cc1cnc(CNc2ccnc(-c3ccccc3C(F)(F)F)n2)cn1,inactive,
CC1=C(C(=O)OCc2ccccc2)C(c2ccc(Cl)cc2)NC(=O)N1CCCCCC(=O)O (stereo unspecified),inactive,
CC1CCC(C(C)C)C(OCC(O)CN2CCN(Cc3ccccc3)CC2)C1 (stereo unspecified),0.112 µM (active),
Cc1cc(C)n(-c2cc(N3CCN(C(=O)c4ccc(C(C)(C)C)cc4)CC3)ccc2[N+](=O)[O-])n1,inactive,
O=c1n(-c2ccccc2)c(=O)n2n1CC[C@H]1/C(=N\OCc3ccccc3)[C@H]3O[C@@H]3[C@@H](O)[C@@H]12,,10.4% [at 11.4 µM]

SMILES,AC50,"activity, negative = inhibition"
COC(=O)CNC(=O)CCCCC(=O)NCC(=O)OC,inactive,
C=CCOc1cccc(CNn2cn[nH]c2=S)c1,inactive,
Cc1noc(NS(=O)(=O)c2ccc(N/C=C\C(=O)c3ccc4c(c3)OCO4)cc2)c1C,inactive,
O=C(CCNC(=O)Cn1cnc2ccccc2c1=O)NCC1COc2ccccc2O1 (stereo unspecified),inactive,
c1ccc(SCc2nc3ccccc3[nH]2)cc1,10 µM (active),
Brc1ccc(/C=C/C=N/Nc2nc3ccccc3s2)cc1,inactive,
C=CCn1c(SCc2ccc3c(c2)OCO3)nc2scc(-c3ccco3)c2c1=O,inactive,
CCCCN1C(=O)NC(NC(=O)c2ccco2)(C(F)(F)F)C1=O (stereo unspecified),inactive,
CN1CCN(C2CC(=O)N(Cc3ccc(N4CCCC4=O)cc3)C2=O)CC1 (stereo unspecified),inactive,
CC(=O)NCCNc1ncnc2ccc(-c3ccc(C(=O)N(C)C)cc3)cc12,inactive,
COc1ccccc1CNC(=O)CSc1nc2nc(C)cc(C)n2n1,15.8 µM (active),
O=C(N/N=C/c1cccc(C(F)(F)F)c1)C1CCN(c2ncc(C(F)(F)F)cc2Cl)CC1,inactive,
COc1ccc(C(=O)O/N=C/c2ccc(S(=O)c3ccc(Cl)cc3)nc2)cc1 (stereo unspecified),inactive,
COCCn1c(=O)c(-c2cccc(C#N)c2)nc2cnc(N3CCNCC3)nc21,inactive,
NCC[C@H](O)C(=O)N[C@H]1C[C@@H](N)[C@@H](O[C@H]2O[C@@H](CN)[C@@H](O)[C@@H](O)[C@@H]2O)[C@@H](O)[C@@H]1O[C@H]1O[C@@H](CO)[C@@H](O)[C@@H](N)[C@@H]1O,inactive,
C=CCNC(=O)c1onc(CSc2ccc(F)cc2)c1C(=O)O,inactive,
O=C(CP(=O)(c1ccccc1)c1ccccc1)Nn1cnnc1,inactive,
Cc1nn2c(C)nc3sc4c(c3c2nc1=O)CC(C)(C)OC4,inactive,
COc1ccc(-c2c[n+]3c4n2CCCCC4=C(c2ccccc2)C3)cc1,1.78 µM (active),
Cc1cc(NC(=O)c2ccccc2Cl)no1,inactive,
O=C(O)CCC/C=C\C[C@@H]1CO[C@H](C(F)(F)F)O[C@@H]1c1ccccc1O,inactive,
C[C@](N)(COP(=O)(O)O)C(=O)O,inactive,
CS(=O)(=O)c1cnc2c(-c3ccc(F)cc3)cnn2c1N,inactive,
Cc1cccc(C(=O)NC2CCN(C(=O)N3CCOCC3)CC2)c1,inactive,
